Data taken from PubChem BioAssay AID1159580 (chemical genetic matrix, 2015).
Out of some 5,500 compounds screened, about 2,000 (36%) were called active. Not shown: some 18% with an inconclusive outcome. Rule as the data show it: active = normalized growth mostly below about 0.91 (no sharp cut-off); inconclusive = no clear call, values can overlap the other calls; inactive = mostly above about 0.92. The list shows a part of the results.

Test: chemical genetic growth profiling, strain panel (AID 1159580);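 also: tested at 20 µM; growth read once vehicle control cultures reached saturation at 30 °C; 1 = growth at the plate median or of vehicle wells; lower values mean less growth of the strain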
Conditions: growth OD

Measured: normalized growth

CC(=O)N[C@@H](CCC(=O)O)C(=O)O
inactive: S. cerevisiae deletion strains, locus YJR075W, strain HOC1, active compounds read low 1 | S. cerevisiae deletion strains, locus YKL009W, strain mrt4, active compounds read low 1.06 | S. cerevisiae deletion strains, locus YKL068W, active compounds read low 0.995 | S. cerevisiae deletion strains, locus YKL085W, strain MDH1 (second series), active compounds read low 1.01 | S. cerevisiae deletion strains, locus YKL085W, strain MDH1, active compounds read low 1.01 | S. cerevisiae deletion strains, locus YKL160W, strain elf1, active compounds read low 1.04 | S. cerevisiae deletion strains, locus YKL190W, strain CNB1, active compounds read low 1.01 | S. cerevisiae deletion strains, locus YKR001C, strain vps1, active compounds read low 1.01 | S. cerevisiae deletion strains, locus YKR026C, strain gcn3, active compounds read low 1.01 | S. cerevisiae deletion strains, locus YKR091W, strain srl3, active compounds read low 1.02 | S. cerevisiae deletion strains, locus YLL001W, strain dnm1, active compounds read low 0.996 | S. cerevisiae deletion strains, locus YLL026W, active compounds read low 1.01 | S. cerevisiae deletion strains, locus YLL041C, strain sdh2, active compounds read low 1.03 | S. cerevisiae deletion strains, locus YLR027C, strain aat2, active compounds read low 1.02 | S. cerevisiae deletion strains, locus YLR039C, strain RIC1, active compounds read low 1.02 | S. cerevisiae deletion strains, locus YLR058C, strain SHM2, active compounds read low 0.999 | S. cerevisiae deletion strains, locus YLR102C, strain apc9, active compounds read low 1.01 | S. cerevisiae deletion strains, locus YLR113W, strain HOG1, active compounds read low 0.999 | S. cerevisiae deletion strains, locus YLR221C, strain rsa3, active compounds read low 1 | S. cerevisiae deletion strains, locus YLR258W, strain gsy2, active compounds read low 1.03 | S. cerevisiae deletion strains, locus YLR262C, strain YPT6 (second series), active compounds read low 1.03 | S. cerevisiae deletion strains, locus YLR262C, strain YPT6, active compounds read low 0.998 | S. cerevisiae deletion strains, locus YLR268W, strain sec22, active compounds read low 1.06 | S. cerevisiae deletion strains, locus YLR320W, strain mms22, active compounds read low 1.01 | S. cerevisiae deletion strains, locus YLR330W, strain CHS5, active compounds read low 1.01 | S. cerevisiae deletion strains, locus YLR342W, strain FKS1 (second series), active compounds read low 1.05 | S. cerevisiae deletion strains, locus YLR342W, strain FKS1, active compounds read low 1.01 | S. cerevisiae deletion strains, locus YLR357W, strain rsc2, active compounds read low 0.997 | S. cerevisiae deletion strains, locus YLR370C, strain arc18, active compounds read low 1.02 | S. cerevisiae deletion strains, locus YLR371W, strain rom2, active compounds read low 1 | S. cerevisiae deletion strains, locus YLR384C, strain iki3, active compounds read low 1.01 | S. cerevisiae deletion strains, locus YLR418C, strain cdc73, active compounds read low 1.01 | S. cerevisiae deletion strains, locus YML016C, strain PPZ1, active compounds read low 1 | S. cerevisiae deletion strains, locus YML032C, strain rad52, active compounds read low 1.03 | S. cerevisiae deletion strains, locus YML120C, strain ndi1, active compounds read low 1.01 | S. cerevisiae deletion strains, locus YML124C, strain tub3, active compounds read low 1.01 | S. cerevisiae deletion strains, locus YMR058W, strain fet3, active compounds read low 1.02 | S. cerevisiae deletion strains, locus YMR078C, strain ctf18, active compounds read low 1.01 | S. cerevisiae deletion strains, locus YMR125W, strain sto1, active compounds read low 1.01 | S. cerevisiae deletion strains, locus YMR129W, active compounds read low 1.01 | S. cerevisiae deletion strains, locus YMR205C, strain PFK2, active compounds read low 1.01 | S. cerevisiae deletion strains, locus YMR223W, strain ubp8, active compounds read low 1 | S. cerevisiae deletion strains, locus YMR231W, strain pep5, active compounds read low 1.02 | S. cerevisiae deletion strains, locus YMR263W, strain SAP30, active compounds read low 1.01 | S. cerevisiae deletion strains, locus YMR307W, strain GAS1, active compounds read low 1.04 | S. cerevisiae deletion strains, locus YNL067W, strain RPL9B, active compounds read low 1.01 | S. cerevisiae deletion strains, locus YNL071W, strain lat1, active compounds read low 1.02 | S. cerevisiae deletion strains, locus YNL153C, strain GIM3, active compounds read low 1.01 | S. cerevisiae deletion strains, locus YNL183C, strain NPR1, active compounds read low 0.907 | S. cerevisiae deletion strains, locus YNL209W, strain ssb2, active compounds read low 1.03 | S. cerevisiae deletion strains, locus YNL233W, strain BNI4, active compounds read low 1.01 | S. cerevisiae deletion strains, locus YNL248C, strain rpa49, active compounds read low 1.02 | S. cerevisiae deletion strains, locus YNL250W, strain rad50, active compounds read low 1 | S. cerevisiae deletion strains, locus YNL271C, strain bni1, active compounds read low 1.02 | S. cerevisiae deletion strains, locus YNL298W, strain CLA4, active compounds read low 1.01 | S. cerevisiae deletion strains, locus YNL307C, strain MCK1, active compounds read low 1.02 | S. cerevisiae deletion strains, locus YNL322C, strain KRE1 (second series), active compounds read low 1.01 | S. cerevisiae deletion strains, locus YNR049C, strain mso1, active compounds read low 1.02 | S. cerevisiae deletion strains, locus YNR052C, strain pop2, active compounds read low 1.02 | S. cerevisiae deletion strains, locus YOL006C, strain TOP1, active compounds read low 1.06 | S. cerevisiae deletion strains, locus YOL012C, strain htz1 0.888 | S. cerevisiae deletion strains, locus YOL147C, strain pex11, active compounds read low 1.01 | S. cerevisiae deletion strains, locus YOR001W, strain rrp6, active compounds read low 0.988 | S. cerevisiae deletion strains, locus YOR061W, strain CKA2, active compounds read low 1.01 | S. cerevisiae deletion strains, locus YOR069W, strain VPS5, active compounds read low 1.01 | S. cerevisiae deletion strains, locus YOR070C, strain gyp1, active compounds read low 1.03 | S. cerevisiae deletion strains, locus YOR080W, strain dia2, active compounds read low 1.04 | S. cerevisiae deletion strains, locus YOR083W, strain WHI5, active compounds read low 1.03 | S. cerevisiae deletion strains, locus YOR106W, strain vam3, active compounds read low 1.03 | S. cerevisiae deletion strains, locus YOR136W, strain idh2, active compounds read low 0.993 | S. cerevisiae deletion strains, locus YOR144C, strain elg1, active compounds read low 1.01 | S. cerevisiae deletion strains, locus YOR184W, strain ser1, active compounds read low 1.02 | S. cerevisiae deletion strains, locus YOR231W, strain MKK1, active compounds read low 0.973 | S. cerevisiae deletion strains, locus YOR265W, strain rbl2, active compounds read low 1.01 | S. cerevisiae deletion strains, locus YOR270C, strain vph1, active compounds read low 1.11 | S. cerevisiae deletion strains, locus YOR290C, strain snf2, active compounds read low 1.05 | S. cerevisiae deletion strains, locus YOR316C, strain cot1, active compounds read low 1 | S. cerevisiae deletion strains, locus YPL051W, strain arl3, active compounds read low 1.03 | S. cerevisiae deletion strains, locus YPL055C, strain LGE1, active compounds read low 0.977 | S. cerevisiae deletion strains, locus YPL078C, strain atp4, active compounds read low 1.03 | S. cerevisiae deletion strains, locus YPL106C, strain sse1, active compounds read low 1.02 | S. cerevisiae deletion strains, locus YPL240C, strain hsp82, active compounds read low 1.03 | S. cerevisiae deletion strains, locus YPL256C, strain CLN2, active compounds read low 0.956 | S. cerevisiae deletion strains, locus YPR119W, strain clb2, active compounds read low 1 | S. cerevisiae deletion strains, locus YPR141C, strain kar3, active compounds read low 1.01 | S. cerevisiae deletion strains, locus YPR163C, strain tif3, active compounds read low 1.01 | S. cerevisiae deletion strains, locus YPR167C, strain met16, active compounds read low 1 | S. cerevisiae deletion strains, strain wtn01, active compounds read low 1.02 | S. cerevisiae strains, strain wild type, active compounds read low 1.01
